Inconclusive results are not listed. Entries that show only a call come without a potency. Active and inactive are the calls of the source. Calls come from the whole dose curve; as a rule, active = well fitted inhibition curve with a large enough effect; inconclusive = small, poorly fitted or top-dose-only effect; inactive = flat fitted curve, though single readings scatter.
Molecular target: Calcium and integrin-binding protein 1 (Homo sapiens) (UniProt Q99828)
Assay: Primary qHTS for Identification of Calcium Integrin Binding Protein 1 (CIB1) Competitor (AID 1508620);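 note: GST tagged CIB1 binding a fluorescein labelled alphaIIb integrin peptide tracer; top concentration of the series differs between compounds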
Details: CIB1-GST / FITC-alphaIIb peptide fluorescence polarization; series mostly up to 114 µM
Summary of the method: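 CIB1-GST (1 uM final) and compound incubated 15 min at room temperature before adding FITC-alphaIIb peptide tracer (100 nM final). Competition for binding read by fluorescence polarization (ex 480, em 540) after another 15 min at room temperature.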

Calcium and integrin-binding protein 1 (Homo sapiens), sequence (Q99828 whole entry, looked up): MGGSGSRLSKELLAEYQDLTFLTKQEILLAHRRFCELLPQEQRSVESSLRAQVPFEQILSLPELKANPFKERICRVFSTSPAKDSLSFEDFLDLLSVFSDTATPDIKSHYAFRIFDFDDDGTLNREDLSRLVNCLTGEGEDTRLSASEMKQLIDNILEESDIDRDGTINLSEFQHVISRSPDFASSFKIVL

How did the Potency turn out when `CS(=O)(=O)c1ccc(C(=O)OCC(=O)N2CCC(c3ccccc3)CC2)cc1[N+](=O)[O-]` was run?
The Potency was “inactive”.

For `Cc1cc(C)n2ncc(C(=O)Nc3ccc(C#N)cc3)c2n1`, which Potency is on record?
The Potency was “inactive”.

For `Cc1cccc(C)c1-n1c(SCC(=O)NCCCCCC(=O)O)nnc1-c1cccc([S+](=O)([O-])N2CCCC2)c1`, which Potency is on record?
Its Potency is “inactive”.

For `CC(=O)Nc1cccc([S+](=O)([O-])N2CCCN([S+](=O)([O-])c3cccc(NC(C)=O)c3)CC2)c1`, which Potency is on record?
The Potency was “inactive”.

With `c1nc(N2CCC(N3CCCC3)CC2)c2cc(-c3ccc4c(c3)OCO4)ccc2n1` as the compound, how does the Potency read?
Its Potency is “inactive”.

`Cc1cccc(C)c1SC1=NS(=O)(=O)c2ccccc21` was tested. Which Potency did it give?
Its Potency is “inactive”.

For `O=C(Cc1ccccc1)Nc1sc2c(c1C(=O)Nc1cccc(Cl)c1)CCCC2`, which Potency is on record?
Its Potency is “inactive”.

For `N#Cc1c(-c2ccc(C(F)(F)F)cc2)no[n+]1[O-]`, which Potency is on record?
The Potency was “inactive”.

For `Cc1c(Cl)cccc1NS(=O)(=O)c1cc2c(cc1F)NC(=O)CC2`, which Potency is on record?
The Potency was “inactive”.

Which Potency does the source give for `COc1cc(O)c(C(CC(=O)N2CCCC(C(=O)c3ccccc3)C2)c2ccc3c(c2)OCO3)c(OC)c1` (stereo not given) here?
The Potency was “inactive”.

How did the Potency turn out when `N#Cc1ccc(NC(=O)Nc2nnc(-c3ccncc3)s2)c(Cl)c1` was run?
The Potency was “inactive”.

Which Potency does the source give for `Nc1ccc(-c2ccnc(NCCCNC(=O)c3c(Cl)cccc3Cl)n2)cc1` here?
Its Potency is “inactive”.

Which Potency does the source give for `c1cc2c(cc1CNc1ccc(N3CCCCC3)cc1)OCO2` here?
Its Potency is “inactive”.

Which Potency does the source give for `COc1ccc(C2=Nn3c(nnc3-c3ccccc3Cl)SC2)cc1OC1CCCC1` here?
The Potency was “inactive”.

Which Potency does the source give for `COc1cc2ncnc(N(C)Cc3cccs3)c2cc1-c1ccc2c(c1)OCO2` here?
Its Potency is “inactive”.

`FC(F)(F)c1cccc(Nc2ccc(CNc3nc(-c4ccccc4C(F)(F)F)nc4ccccc34)cc2)c1` was tested. Which Potency did it give?
The Potency was “inactive”.

Which Potency does the source give for `COC(=O)c1ccc(Cn2ncc3c4sc(C)cc4n(C)c3c2=O)cc1` here?
Its Potency is “inactive”.

With `O=S(=O)(Nc1nccs1)c1ccc(NCc2ccccc2O)cc1` as the compound, how does the Potency read?
Its Potency is “inactive”.

Which Potency does the source give for `O=C(NCCc1nc2ccccc2n1CCOc1cc(F)ccc1F)C1CCCCC1` here?
The Potency was “inactive”.

With `CCOc1ccccc1-c1nnc2n1N=C(c1cc(OC)ccc1OC)CS2` as the compound, how does the Potency read?
The Potency was “inactive”.

`CCOc1ccc(C(=O)Oc2ccc(-c3nc4ccccc4[nH]3)cc2)cc1` was tested. Which Potency did it give?
Its Potency is “inactive”.

How did the Potency turn out when `O=S1(=O)N=C(N2CCOCC2)c2ccccc21` was run?
The Potency was “inactive”.

How did the Potency turn out when `C[C@H]1CN(S(=O)(=O)c2c(F)cccc2F)CCN1S(=O)(=O)c1ccc2c(c1)OCCO2` was run?
The Potency was “inactive”.

`NC(=O)c1cccc(C[C@H](C(=O)O)N2C(=O)c3ccc(C(=O)O)cc3C2=O)c1` was tested. Which Potency did it give?
The Potency was “inactive”.

How did the Potency turn out when `Cc1ccc(OCCn2c(CCNC(=O)Cc3cccc4ccccc34)nc3ccccc32)cc1` was run?
Its Potency is “inactive”.

`CCOC(=O)c1ccc(-c2ccc3ncnc(NCc4ccc(C)o4)c3c2)o1` was tested. Which Potency did it give?
Its Potency is “inactive”.

How did the Potency turn out when `COc1ccccc1CNC(=O)Nc1nnc(-c2ccncc2)s1` was run?
Its Potency is “inactive”.

For `O=C(O)c1ccc2c(c1)C(=O)N([C@H](Cc1ccc(O)cc1)C(=O)O)C2=O`, which Potency is on record?
The Potency was “inactive”.

For `CC(=O)Nc1sc2c(c1-c1ccc(C)cc1)CCNC2`, which Potency is on record?
The Potency was “inactive”.

For `O=C1c2ccccc2C(=O)N1c1ccncc1`, which Potency is on record?
Its Potency is “inactive”.

Which Potency does the source give for `CC(C)CC(OC(=O)CNC(=O)c1ccccc1)C(=O)Nc1cc(C(F)(F)F)ccc1Cl` (stereo not given) here?
Its Potency is “inactive”.

Which Potency does the source give for `Cc1cc2c(s1)c(C#N)c(C(=O)NCc1ccccc1F)n2C` here?
Its Potency is “inactive”.

For `N#Cc1nc(Nc2cccc(Br)c2)nc(NC2CCCC2)n1`, which Potency is on record?
Its Potency is “inactive”.

Which Potency does the source give for `CC(=O)Nc1sc2c(c1-c1ccc3c(c1)OCCCO3)CCNC2` here?
The Potency was “inactive”.

How did the Potency turn out when `Cc1cc2c(s1)c1cnn(Cc3ccc(SC(F)(F)F)cc3)c(=O)c1n2C` was run?
Its Potency is “inactive”.

For `COCCN1C(=O)c2ccccc2NC1c1ccc(OC)c(COc2c(C)cc(NC(C)=O)cc2C)c1` (stereo not given), which Potency is on record?
The Potency was “inactive”.

Which Potency does the source give for `CCC(Nc1ncnc2ccc(-c3c(C)noc3C)cc12)c1ccccc1` (stereo not given) here?
Its Potency is “inactive”.

How did the Potency turn out when `COc1ccc(Nc2cc(O)c3ncccc3c2)cc1` was run?
The Potency was “inactive”.

With `O=C1CCCC2=C1C(c1[nH]ncc1Cl)NC(=NCc1cccs1)N2` (stereo not given) as the compound, how does the Potency read?
Its Potency is “inactive”.

With `c1nc(NCCc2cnc[nH]2)c2cc(-c3ccc4c(c3)OCO4)ccc2n1` as the compound, how does the Potency read?
Its Potency is “inactive”.
